Measurements as given in PubChem BioAssay (NCATS).
A number with no mark means an inactive call. Inconclusive results are not listed. Where a call stands in place of a potency, no number is given. Calls of active or inactive are those of the source. Calls come from the whole dose curve; as a rule, active = well fitted curve in the direction sought with a large enough effect; inconclusive = small, poorly fitted or top-dose-only effect, or another doubt; inactive = no such curve, though single readings can be large; an effect the other way counts as inactive or inconclusive.

What was measured:
[1] = molecular target: Glutaminase kidney isoform, mitochondrial (Homo sapiens) (UniProt O94925); experiment: qHTS for Inhibitors of Glutaminase (GLS): LOPAC Validation (AID 624146); note: nearly all actives have a fitted effect of over 60% in size; note: potency is the fitted concentration of half-maximal effect
Sequence of Glutaminase kidney isoform, mitochondrial (Homo sapiens) (O94925 whole entry, looked up, canonical isoform): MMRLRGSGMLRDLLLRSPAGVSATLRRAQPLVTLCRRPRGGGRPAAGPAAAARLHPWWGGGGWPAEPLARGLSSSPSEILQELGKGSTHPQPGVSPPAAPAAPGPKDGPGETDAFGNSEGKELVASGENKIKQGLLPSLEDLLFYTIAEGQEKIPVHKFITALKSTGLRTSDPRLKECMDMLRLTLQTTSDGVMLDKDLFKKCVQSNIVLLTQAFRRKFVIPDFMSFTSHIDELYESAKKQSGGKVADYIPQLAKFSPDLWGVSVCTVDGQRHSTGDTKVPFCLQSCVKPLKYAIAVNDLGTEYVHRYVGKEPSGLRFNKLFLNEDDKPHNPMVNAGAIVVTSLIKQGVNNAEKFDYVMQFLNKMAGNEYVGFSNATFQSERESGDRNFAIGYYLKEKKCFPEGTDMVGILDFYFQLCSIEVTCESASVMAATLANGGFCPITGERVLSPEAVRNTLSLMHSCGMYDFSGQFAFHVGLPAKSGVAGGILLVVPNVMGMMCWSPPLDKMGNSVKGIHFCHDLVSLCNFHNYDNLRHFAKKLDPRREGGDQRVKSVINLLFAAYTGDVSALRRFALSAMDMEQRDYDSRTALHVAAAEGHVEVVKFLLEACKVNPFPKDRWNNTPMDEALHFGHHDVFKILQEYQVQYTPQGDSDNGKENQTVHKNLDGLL
Method in brief: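 Enzyme dispensed in phosphate buffer (45 mM, pH 8.2, 0.02% Tween-20), compounds pinned in, then 1 mM L-glutamine solution and the glutamate oxidase–HRP–Amplex Red mix added; fluorescence read immediately and again after 30 min at room temperature.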

[2] = qHTS of Trypanosoma Brucei Inhibitors: LOPAC Validation (AID 624147)
Method in brief: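 Quantitative HTS: titrated library compounds versus trypanosomal pyruvate kinase in TEA buffer (pH 7.2) containing KCl, MgCl2, BSA and Tween-20. Reactions were initiated with ADP, 130 uM final. Kinase-Glo Plus luminescence was read after 45 min at RT.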

[3] = molecular target: Glucagon-like peptide 1 receptor (Homo sapiens) (UniProt P43220); experiment: qHTS of GLP-1 Receptor Agonists: LOPAC Validation (AID 624148);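 note: higher luminescence signal means agonism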
Sequence of Glucagon-like peptide 1 receptor (Homo sapiens) (P43220 whole entry, looked up): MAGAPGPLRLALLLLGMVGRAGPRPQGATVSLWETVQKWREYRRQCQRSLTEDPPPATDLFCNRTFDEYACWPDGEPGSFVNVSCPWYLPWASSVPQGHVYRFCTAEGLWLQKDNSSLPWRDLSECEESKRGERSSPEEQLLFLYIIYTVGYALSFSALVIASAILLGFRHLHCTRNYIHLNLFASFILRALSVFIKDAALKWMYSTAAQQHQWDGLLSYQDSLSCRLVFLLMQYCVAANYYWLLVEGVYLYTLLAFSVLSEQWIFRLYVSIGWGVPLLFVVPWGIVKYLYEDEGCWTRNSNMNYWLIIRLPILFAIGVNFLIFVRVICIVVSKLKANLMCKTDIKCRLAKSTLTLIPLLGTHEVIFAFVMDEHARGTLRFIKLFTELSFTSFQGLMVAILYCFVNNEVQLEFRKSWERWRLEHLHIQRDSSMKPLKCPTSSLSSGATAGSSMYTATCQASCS
Method in brief: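 HEK293 cells stably co-expressing a cAMP-responsive luciferase reporter and a hypersensitive GLP-1R were plated 12 h at 37 °C and exposed to compounds for 4-6 hr at 37 °C, 5% CO2. Luminescence was read 12 min after adding detection reagent.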

[4] = qHTS of Nrf2 Activators: LOPAC Validation (AID 624149)
Method in brief: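 AREc32_Fluc cells, 1000/well, OPTI-MEM + 5% FBS, o/n 37 deg C 5% CO2; compound pin-transfer, 24 hr 37 deg C; Steady-Glo 30 min RT, luminescence read.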

[5] = HTS Assay for Allosteric Antagonists of the Human D2 Dopamine Receptor: Hit Validation in HTRF (AID 624455); note: potency is the fitted concentration of half-maximal effect
Method in brief: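 HTRF read-out; cells stably expressing D1 receptor; hits scored for inhibition of D1-mediated response. Primary screen: calcium flux, force-coupled inducible Hek293 Trex D2 line, antagonism vs EC80 dopamine.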

NCCNS(=O)(=O)c1cccc2c(Cl)cccc12
Potency [1]: inactive
Potency [2]: inactive
Potency [3]: inactive
Potency [4]: inactive
Potency [5]: inactive

CC[C@H](NC(=O)c1c(C)c(-c2ccccc2)nc2ccccc12)c1ccccc1
Potency [1]: inactive
Potency [2]: inactive
Potency [3]: inactive
Potency [4]: inactive
Potency [5]: inactive

CCCn1c(=O)c(C)cn2nc(N)nc12
Potency [1]: inactive
Potency [2]: inactive
Potency [3]: inactive
Potency [4]: inactive
Potency [5]: inactive

CCCCCC[C@@H]([C@@H](C)O)n1cnc2c(N)ncnc21
Potency [1]: inactive
Potency [2]: inactive
Potency [3]: inactive
Potency [4]: inactive
Potency [5]: inactive

NC(Cc1cccc(-c2ccccc2CP(=O)(O)O)c1)C(=O)O (configuration not stated)
Potency [1]: inactive
Potency [2]: inactive
Potency [3]: inactive
Potency [4]: inactive
Potency [5]: inactive

COc1ccc(CCn2nnnc2C2(c3ccc(C)cc3)CC2)cc1
Potency [1]: inactive
Potency [2]: inactive
Potency [3]: inactive
Potency [4]: inactive
Potency [5]: inactive

CCc1ccc2c(-c3cccc(Cl)c3)nc(=O)n(CC)c2n1
Potency [1]: inactive
Potency [2]: inactive
Potency [3]: inactive
Potency [4]: inactive
Potency [5]: inactive

O=c1cc(-c2ccccc2F)[nH]c2cc3c(cc12)OCO3
Potency [1]: inactive
Potency [2]: inactive
Potency [3]: inactive
Potency [4]: inactive
Potency [5]: inactive

C[C@]12C=CC(=O)C=C1CC[C@@H]1C2=CC[C@]2(C)[C@@H](C(=O)CN3CCN(c4cc(N5CCCC5)nc(N5CCCC5)n4)CC3)CC[C@@H]12
Potency [1]: inactive
Potency [2]: inactive
Potency [3]: inactive
Potency [4]: inactive
Potency [5]: inactive

Cc1cccc(C)c1OCC(N)C(C)C (configuration not stated)
Potency [1]: inactive
Potency [2]: inactive
Potency [3]: inactive
Potency [4]: inactive
Potency [5]: inactive

CNCCc1cnc(CCC(c2ccccc2)c2ccccc2)[nH]1
Potency [1]: inactive
Potency [2]: inactive
Potency [3]: inactive
Potency [4]: inactive
Potency [5]: inactive

OC[C@H]1O[C@H](n2cnc3c(N[C@H]4CCC[C@@H]4O)ncnc32)[C@H](O)[C@@H]1O
Potency [1]: inactive
Potency [2]: inactive
Potency [3]: inactive
Potency [4]: inactive
Potency [5]: inactive

O=c1onc2n1-c1cc(Br)ccc1OC2
Potency [1]: inactive
Potency [2]: inactive
Potency [3]: inactive
Potency [4]: inactive
Potency [5]: inactive

[Li+]
Potency [1]: inactive
Potency [2]: inactive
Potency [3]: inactive
Potency [4]: inactive
Potency [5]: inactive

N=C(N)c1ccc(OCCCCCOc2ccc(C(=N)N)cc2)cc1 (tested in a mixture with another compound)
Potency [1]: inactive
Potency [2]: inactive
Potency [3]: inactive
Potency [4]: inactive
Potency [5]: inactive

COc1cc(CNC(=O)CCCCCCC(C)C)ccc1O
Potency [1]: 3.16 µM (active)
Potency [2]: inactive
Potency [3]: inactive
Potency [4]: inactive
Potency [5]: inactive

O=C1Nc2ccc(I)cc2/C1=C/c1cc(Br)c(O)c(Br)c1
Potency [1]: inactive
Potency [2]: inactive
Potency [3]: inactive
Potency [4]: inactive
Potency [5]: inactive

NCC(O)C1CCCCCCC1 (configuration not stated)
Potency [1]: inactive
Potency [2]: inactive
Potency [3]: inactive
Potency [4]: inactive
Potency [5]: inactive

CC(=O)SC1CC2=CC(=O)CC[C@]2(C)C2CC[C@@]3(C)C(CC[C@@]34CCC(=O)O4)C12 (some centres not stated)
Potency [1]: inactive
Potency [2]: inactive
Potency [3]: inactive
Potency [4]: inactive
Potency [5]: inactive

COc1cc(/C=C(\C#N)C(=O)Nc2nnc(C(F)(F)F)s2)ccc1OCc1ccc(C(F)(F)F)cc1C(F)(F)F
Potency [1]: inactive
Potency [2]: inactive
Potency [3]: inactive
Potency [4]: inactive
Potency [5]: inactive

C=C1C[C@@]23CC[C@H]4[C@@](C)(CCC[C@@]4(C)C(=O)O)[C@@H]2CC[C@]1(O)C3
Potency [1]: inactive
Potency [2]: inactive
Potency [3]: inactive
Potency [4]: inactive
Potency [5]: inactive

O=C(O)C1=CCCN(CCON=C(c2ccccc2)c2ccccc2)C1
Potency [1]: inactive
Potency [2]: inactive
Potency [3]: inactive
Potency [4]: inactive
Potency [5]: inactive

Brc1c(Br)c(Br)c2[nH]cnc2c1Br
Potency [1]: inactive
Potency [2]: inactive
Potency [3]: inactive
Potency [4]: inactive
Potency [5]: inactive

Nc1nc2[nH]c(=O)cnc2c(=O)[nH]1
Potency [1]: inactive
Potency [2]: inactive
Potency [3]: inactive
Potency [4]: inactive
Potency [5]: inactive

O=C(O)CCC/C=C\C[C@@H]1[C@@H](/C=C/[C@H](O)C2Cc3ccccc3C2)[C@@H](F)C[C@@H]1O
Potency [1]: inactive
Potency [2]: inactive
Potency [3]: inactive
Potency [4]: inactive
Potency [5]: inactive

N[C@@H](Cc1ccc(F)cc1)C(=O)O
Potency [1]: inactive
Potency [2]: inactive
Potency [3]: inactive
Potency [4]: inactive
Potency [5]: inactive

CC(/C=C/c1cccc(Oc2ccc(F)cc2)c1)N(O)C(N)=O (configuration not stated)
Potency [1]: 1.78 µM (active)
Potency [2]: inactive
Potency [3]: inactive
Potency [4]: inactive
Potency [5]: inactive

CCCCCCCC/C=C\CCCCCCCC(=O)NCCc1ccc(O)c(O)c1
Potency [2]: inactive
Potency [3]: inactive
Potency [4]: inactive
Potency [5]: 0.651 µM (active)

C[C@@H](NCCc1ccc(O)cc1)[C@@H](O)c1ccc(O)cc1
Potency [2]: inactive
Potency [4]: inactive
Potency [5]: inactive
